# MEKK2wt PB1 HTS = raises or lowers MEK5 binding to wildtype human MEKK2 PB1 domain. Q9Y2U5. bead flow cytometry, Alexa488-MEK5 binding to MEKK2 WT; actives lie on both sides. binding response (% of control), % at 10 µM. actives 1.1% (n = 290,000). AID 1531; in the data active = binding response below about 67% or above about 130%
# MEKK3 PB1 HTS = modulators (inhibitors or enhancers) of MEK5 binding to human MEKK3 PB1 domain; Q99759; bead-based flow cytometry, Alexa488-MEK5 binding to MEKK3; actives lie on both sides; 0 = blocked by unlabeled MEK5, 100 = vehicle; binding response (% of control), % at 10 µM; actives 1.4% (n = 290,000);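 active = binding response more than 3 SD above or below the average of its plate-row segment, actives on both sides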;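 note: Alexa488 bead fluorescence after subtracting the streptavidin-only scavenger bead signal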
# TMEM16A inh = mouse TMEM16A channel inhibition, primary screen | Q8BHY3 | HEK293 TMEM16A/YFP iodide influx fluorescence, ionomycin | normalized B-score (activity score, 25-100; higher = stronger inhibition) at 10 µM | actives 1.2% (n = 310,000) | AID 588511;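 active = ratio plate-corrected score three or more library SD toward inhibition, starting fluorescence score within five deviations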;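 note: score derived from kinetic fluorescence span divided by baseline fluorescence per well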
# TMEM16A act = activates or potentiates the mouse TMEM16A chloride channel. B-score at 10 µM. Q8BHY3. AID 623877. actives 0.3% (n = 340,000). HEK293 TMEM16A/YFP-H148Q/I152L, iodide quench fluorescence; stronger effect = lower value;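 active = fluorescence-ratio B-score plate-corrected deviation score at least 3 library SD below zero, with starting fluorescence score within 5 deviations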;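 note: channel opened by trigger with iodide after compound preincubation; score built on the fluorescence ratio of max minus min over baseline; more negative score means more quench and so TMEM16A activation or potentiation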
# NTR1 agonist = NTR1 (human) agonism; NTR1-U2OS beta-arrestin-GFP spot imaging, agonist mode; activation, % at 20 µM; P30989; actives 0.17% (n = 330,000);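 active = activation at or above 40% of the spot to cytoplasm intensity ratio, with at least 20 cells analyzed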;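 note: 0% = DMSO without peptide and 100% = 100 nM NTR1 peptide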
# Target sequence (P30989 whole entry, looked up): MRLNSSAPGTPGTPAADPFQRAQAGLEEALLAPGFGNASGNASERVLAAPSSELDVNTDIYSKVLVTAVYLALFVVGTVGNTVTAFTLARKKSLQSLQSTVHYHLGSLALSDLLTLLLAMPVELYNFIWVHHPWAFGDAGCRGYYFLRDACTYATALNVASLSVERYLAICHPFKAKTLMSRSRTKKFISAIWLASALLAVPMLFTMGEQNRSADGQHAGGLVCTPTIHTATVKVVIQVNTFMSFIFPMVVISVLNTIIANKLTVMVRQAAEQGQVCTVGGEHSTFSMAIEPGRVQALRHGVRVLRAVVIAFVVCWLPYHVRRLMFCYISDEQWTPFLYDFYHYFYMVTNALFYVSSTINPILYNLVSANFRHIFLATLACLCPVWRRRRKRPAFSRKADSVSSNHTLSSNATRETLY
# MEKK2 mut-MEK5 = signal of MEK5 binding to mutant human MEKK2 PB1 domain; bead flow cytometry, Alexa488-MEK5 binding to MEKK2 mutant; actives 0.35% (n = 290,000); percent response, % at 10 µM; in the data active = percent response above about 24%, passing the limit was not always enough
# MEKK2wt confirm = raises or lowers MEK5 binding to wildtype human MEKK2, retest. binding response (% of control), % at 10 µM. shares compounds with MEKK3 PB1 HTS. actives 2.4% (n = 5,900). bead flow cytometry, Alexa488-MEK5 binding to MEKK2 WT; actives lie on both sides; in the data active = binding response below about 16% or above about 210%; inactive = in between
# MEKK2mut confirm = signal of MEK5 binding to mutant human MEKK2, retest | shares compounds with MEKK3 PB1 HTS | bead flow cytometry, Alexa488-MEK5 binding to MEKK2 mutant | percent response, % at 10 µM | actives 2% (n = 5,900); in the data active = percent response mostly above about 71%, no sharp cut-off; inactive = mostly below about 38%;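 note: higher means compound restores mutant binding toward wildtype level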
# MEKK3 confirm = confirmation of inhibitors of MEK5 binding to human MEKK3 | bead flow cytometry, Alexa488-MEK5 binding to MEKK3; stronger effect = lower value | AID 1894 | shares compounds with MEKK3 PB1 HTS | actives 1.8% (n = 5,900) | binding response (% of control), % at 10 µM;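 active = binding response below 72% of control, or above a set upper limit, though filed actives all read lower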;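 note: 100% = DMSO only wells and 0% = binding blocked by excess unlabeled MEK5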
# Active calls of the source: *; i = inactive; x = no result shown; [ ] = dose if it differs, or a comment. A selection: hits, their analogues and other compounds. The true share with any hit is near 3.4%.
SMILES,MEKK2wt PB1 HTS,MEKK3 PB1 HTS,TMEM16A inh,TMEM16A act,NTR1 agonist,MEKK2 mut-MEK5,MEKK2wt confirm,MEKK2mut confirm,MEKK3 confirm
CN(C)S(=O)(=O)N1CCc2ccccc21,109,108,i,i,-1,5,x,x,x
CC(=O)c1c(N2CCN(C)CC2)[nH]c(-c2ccccc2)nc1=S,23*,99,i,i,0,47*,118,9,104
Cc1cc2cc(CNC(=O)c3cccc([N+](=O)[O-])c3)ccc2n1C,87,72*[inhibitor],i,i,-2,5,109,9,101
COC(=O)CN1C(=O)C(C)(C)Oc2ccc(C(=O)Nc3ccccc3F)cc21,103,103,i,i,-1,8,x,x,x
O=S(=O)(c1ccc2oc(=S)[nH]c2c1)N1CCCCC1,96,98,i,i,4,-7,x,x,x
COc1ccc(CN2Cc3cccc4c3[C@@H](CC2=O)[C@H](O)[C@H](O)C4)cc1,x,x,x,-9.2*,2,x,x,x,x
CCCOc1ccc(C2=NNC(=O)CC2)cc1,99,68*[inhibitor],i,i,1,-1,96,-9,98
CCn1cc(C(=O)N2CCN(c3ccc(C(C)=O)cc3)CC2)c2cc(OC)c(OC)cc2c1=O,101,97,i,i,3,-1,x,x,x
COc1ccc(-c2c(C)n([O-])c3c([n+]2=O)CCCCC3)cc1,104,135*,i,i,-2,-1,103,2,102
COc1ccc(/C=N\NC(=O)CNC(=O)C(c2ccccc2)c2ccccc2)cc1[N+](=O)[O-],104,143*,i,i,1,0,98,-6,101
CC(=O)N1N=C(c2ccc(Cl)cc2)CC1c1ccco1 (centres undefined),86,87,i,i,0,-3,x,x,x
COc1ccc(C(=O)CSc2n[nH]c(=O)n2Cc2ccco2)cc1,103,105,i,i,1,-2,x,x,x
Cc1ccccc1C(=O)N(Cc1nc2ccccc2c(=O)[nH]1)C1CCCC1,113,128*,i,i,1,0,99,0,102
Cc1c(/C=N\NC(=O)C2COc3ccccc3O2)c2ccccc2n1C (centres undefined),26*[inhibitor],96,i,i,x,15,101,9,102
COc1ccc(CCN2CC(C(=O)NCCc3cccc(F)c3)CCC2=O)cc1 (centres undefined),100,103,x,i,0,-1,x,x,x
COc1cc(/C=N\NC(=O)CNC(=O)C(c2ccccc2)c2ccccc2)ccc1O,98,103,i,i,5,5,x,x,x
COc1cc(C(CCN2CCOCC2)c2c(OC)cc(OC)c3c(-c4ccccc4)cc(=O)oc23)cc(OC)c1OC (centres undefined),x,x,x,x,4,x,x,x,x
COc1cccc(CC(=O)Nc2nc3ccccc3[nH]2)c1,x,96,i,i,-2,112*,109,4,105
Nc1ccc2nc(-c3ccc(-c4nc5ccc(N)cc5[nH]4)cc3)[nH]c2c1,65*[inhibitor],53*[inhibitor],i,x,-1,-26,81,-17,71*
Cc1ccc(C(=O)NC2CC(C)(C)NC(C)(C)C2)cc1S(=O)(=O)N1CCCCC1,x,x,i,i,1,x,x,x,x
O=C(COC(=O)Cc1ccccc1F)Nc1ccc2c(c1)OCCO2,107,138*,i,i,0,0,101,-6,102
COC(=O)CCC(=O)OC1(C)C(=O)C2=CN(CCCOC(C)C)C(c3ccc(OC)cc3)=CC2=C(Br)C1=O (centres undefined),-8.0*[inhibitor],90,i,i,1,1,95,-4,93
O=C1CC(N2CCOCC2)C(=O)N1CCN1C(=O)CC(N2CCOCC2)C1=O (centres undefined),2.0*[inhibitor],2.0*[inhibitor],i,i,-2,-16,98,-1,97
CCOc1ccccc1C(=O)N[C@H](C(=O)Nc1nc2c(s1)CCCC2)C(C)C,101,137*,i,i,-2,1,97,-2,102
COc1cc2ccccc2cc1C(=O)NC(=S)Nc1cc(C(=O)O)ccc1C,110,129*,x,i,-1,0,100,0,103
SMILES,MEKK2wt PB1 HTS,MEKK3 PB1 HTS,TMEM16A inh,TMEM16A act,NTR1 agonist,MEKK2 mut-MEK5,MEKK2wt confirm,MEKK2mut confirm,MEKK3 confirm
CSc1ccccc1NC(=O)CN1CC(C)OC(C)C1 (centres undefined),114,133*,i,i,-1,3,110,2,98
Cc1c(C(=O)NCc2ccc3c(c2)cc(C)n3C)cccc1[N+](=O)[O-],89,73*[inhibitor],i,i,0,-5,98,-10,98
CC1(OC(=O)CCc2ccccc2)C(=O)C=C2C=C(c3ccc(C#N)cc3)N(Cc3ccccc3)C=C2C1=O (centres undefined),93,102,i,i,-1,-15,x,x,x
CC(C)=CCc1c(O)cc(O)c2c(=O)c3c(CC=C(C)C)c(O)ccc3oc12,137*,104,i,x,14,8,107,3,98
Cc1cc(N/N=C/c2ccccc2Br)nc2ccccc12,144*,99,i,i,19,22,136,13,104
C#CCOCCOCCOCCNc1nc(N2CCN(C(=O)[C@H](CCCCN)n3cc([C@@H](N)CO)nn3)CC2)nc(N2CCN(C(=O)[C@H](Cc3cc4ccccc4[nH]3)n3cc([C@@H](N)CC(C)C)nn3)CC2)n1,195*,111,i,x,-3,67*,125,14,104
CCOC(=O)c1ccc(N2CCN(c3ccccc3F)CC2)c(NC(=O)Nc2ccccc2)c1,30*[inhibitor],102,i,i,3,9,106,-2,103
COc1ccc2c(c1)c(C(C)=O)c(C)n2-c1ccccc1OC,x,x,i,i,1,x,x,x,x
Cc1cc(C(=O)OCC(=O)Nc2cccc(S(=O)(=O)N(C)C)c2)c(C)o1,90,87,i,i,0,-16,x,x,x

# Screening results as filed in PubChem.
